FGF22 binding-1 = FGF22 (human) thermal shift binding | Q9HCT0 | recombinant FGF22 thermal shift, SYPRO orange fluorescence; percent of sucrose octasulfate shift, DMSO zero | activity (Tm shift, normalised), % at 9.99 µM | hit rate 1.5% among 340,000;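 active = mean Tm shift, scaled 0 neutral to 100 positive control, at about 1.3% or above, every replicate too, limit read from the data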
Target sequence (Q9HCT0 whole entry, looked up): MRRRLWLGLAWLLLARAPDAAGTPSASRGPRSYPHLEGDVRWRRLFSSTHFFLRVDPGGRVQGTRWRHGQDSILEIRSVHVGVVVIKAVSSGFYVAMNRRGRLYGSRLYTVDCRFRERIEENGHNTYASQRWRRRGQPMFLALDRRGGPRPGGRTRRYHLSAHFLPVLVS
proKLK7 act = activators of human kallikrein-7 zymogen; P49862; purified proKLK7, EDANS-DABCYL substrate fluorescence; 100% is mature enzyme control, 0% vehicle; activation, % at 7 µM; hit rate 0.9% among 370,000;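 active = activation above the mean of all tested compounds plus 3 SD, computed per campaign excluding outliers beyond control limits, cut at about 13% in these data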
ADAM10 inh = ADAM10 inhibition, QFRET primary screen; recombinant ADAM10, EDANS/DABCYL FRET peptide cleavage, 3 h; inhibition, % at 7 µM; hit rate 0.62% among 370,000; AID 720582;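 active = inhibition above a per-campaign cutoff equal to the mean of compounds falling between control-based bounds plus 3 SD, cut at about 20% in these data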;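 note: 0% = DMSO wells while the 100% control is not disclosed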
Target sequence (O14672 214-748 limits assumed): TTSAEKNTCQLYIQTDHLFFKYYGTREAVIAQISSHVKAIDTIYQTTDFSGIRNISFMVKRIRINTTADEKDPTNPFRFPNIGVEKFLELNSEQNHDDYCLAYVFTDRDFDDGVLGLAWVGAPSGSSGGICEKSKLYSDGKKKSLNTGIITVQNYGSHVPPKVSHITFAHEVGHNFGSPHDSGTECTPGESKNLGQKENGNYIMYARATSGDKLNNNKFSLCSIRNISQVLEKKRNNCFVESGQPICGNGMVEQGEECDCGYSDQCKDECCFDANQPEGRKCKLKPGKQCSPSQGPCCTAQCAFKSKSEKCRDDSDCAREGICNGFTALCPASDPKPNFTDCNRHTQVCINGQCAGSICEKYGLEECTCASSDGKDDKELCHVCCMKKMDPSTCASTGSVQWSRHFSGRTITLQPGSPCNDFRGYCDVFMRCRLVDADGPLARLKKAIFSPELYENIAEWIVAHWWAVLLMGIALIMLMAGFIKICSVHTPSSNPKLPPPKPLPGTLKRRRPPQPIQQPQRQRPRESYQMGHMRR
ADAM17 inh = inhibitors of human ADAM17. inhibition, % at 6.95 µM. AID 720648. recombinant ADAM17, EDANS/DABCYL FRET peptide cleavage. hit rate 0.83% among 370,000. P78536;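 active = inhibition above the mean of compounds lying between control limits plus 3 SD, set per campaign, cut at about 8.5% in these data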;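 note: 0% = DMSO-only wells as the low control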
Ecoli rRNA inh = inhibits bacterial ribosomal RNA function over humanized ribosomes; E. coli WT GFP vs humanized-ribosome RFP mutants, fluorescence, 24 h; hits give low values; DMSO median 0, no signal -100; GFP signal change (wild-type ribosome), % (test concentration not listed); hit rate 1.6% among 350,000; AID 720706;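 active = significant combined selectivity score with lowered wild-type GFP, culture density cut under 30%, mutant RFP and density less affected; inactive = any of these conditions unmet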
FGF22 binding-2 = binders of human FGF22 by thermal shift; recombinant FGF22 thermal shift, SYPRO orange fluorescence; shares compounds with FGF22 binding-1; thermal shift activity, °C (ΔTm) at 38 µM; hit rate 2% among 1,000; AID 720646;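 active = fitted rise in melting shift crosses a set limit at or below the top valid dose tested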
SYPRO no-protein = counter-screen for FGF22 binders: compound-only thermal shift, no protein | shares compounds with FGF22 binding-1 | compound-only SYPRO orange thermal shift counter-screen | hit rate 2% among 1,000 | AC50, µM (top dose mostly 38 µM);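 active = rising signal whose fitted curve reaches the 0.54 level within the top valid dose, showing a melting point, actives reach about 13 µM in these data; inactive = the rest, including activity in the opposite direction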; note: value is where the raw curve crosses a fixed level and not half-maximal
proKLK7 act conf = confirmation of human kallikrein-7 zymogen activators. shares compounds with proKLK7 act. purified proKLK7, EDANS-DABCYL substrate fluorescence; scaled: vehicle 0, mature enzyme 100. activation, % at 7 µM. hit rate 68% among 3,200;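 active = activation, as change over the incubation, above the mean of all tested compounds plus 3 SD, cut at about 13% in these data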
EDANS interfere = fluorescence interference counter-screen for KLK7 activators | shares compounds with proKLK7 act | hit rate 80% among 3,200 | activation, % at 7 µM | EDANS-DABCYL substrate fluorescence interference, no enzyme, 4 h; solvent 0%, active enzyme control 100%;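 active = activation above the all-compound mean plus 3 SD, ignoring values outside control-based bounds, cut at about 4.8% in these data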;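 note: value is the 4 h activation minus the activation read at time zero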
ADAM10 confirm = human ADAM10 inhibition, confirmation; ADAM10 QFRET peptide cleavage, EDANS fluorescence; inhibition, % at 6.95 µM; hit rate 1% among 2,100; shares compounds with ADAM10 inh; AID 743208;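 active = inhibition above about 20% chosen separately for each screening run, limit read from the data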;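 note: 0% = DMSO wells and 100% = marimastat wells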
ADAM17 counter = counter-screen for ADAM10 exosite inhibitors: inhibitors of human ADAM17; shares compounds with ADAM10 inh; inhibition, % at 6.95 µM; AID 743214; ADAM17 QFRET peptide cleavage, EDANS fluorescence; hit rate 0.5% among 2,100;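 active = mean triplicate inhibition above the solvent-only control wells' mean plus 3 SD, cut at about 12% in these data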;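 note: 0% = DMSO wells and 100% = marimastat wells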
ADAM10 counter = ADAM10 inhibition, counter-screen for ADAM17 exosite hits | shares compounds with ADAM17 inh | recombinant ADAM10, EDANS/DABCYL FRET peptide cleavage, 3 h | inhibition, % at 6.95 µM | hit rate 47% among 2,900;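 active = mean inhibition over the triplicate runs exceeds the activity threshold set in the earlier primary screen, cut at about 20% in these data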;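 note: 0% = DMSO wells and 100% = marimastat wells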
ADAM17 confirm = confirmation of inhibitors of human ADAM17; shares compounds with ADAM17 inh; inhibition, % at 6.95 µM; recombinant ADAM17, EDANS/DABCYL QFRET peptide cleavage; AID 743257; hit rate 65% among 2,900;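 active = mean inhibition across replicates above the hit cutoff set in the primary screen, cut at about 8.5% in these data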;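 note: 0% = DMSO wells and 100% = marimastat wells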
The depositor's hits bear a star; i = inactive; · = no result given; ! = repeats disagree; [ ] = dose if it differs, or a comment. In the library only some 3.8% were active in any assay of this set; here they are far more common.

SMILES | FGF22 binding-1 | proKLK7 act | ADAM10 inh | ADAM17 inh | Ecoli rRNA inh | FGF22 binding-2 | SYPRO no-protein | others
Nc1ccccc1N=Nc1ccccc1N | 2.5* | 1 | -11 | -8 | -2 | 0.15 | i
CNC[C@@H]1Oc2c(NS(C)(=O)=O)cccc2C(=O)N(C)C[C@@H]1C | · | · | · | · | -4 | · | ·
COCC(=O)N1CC(=O)N2[C@H](CO)[C@H](c3ccc(Br)cc3)[C@H]2C1 | 1.6* | · | · | · | 2 | 0.074 | i
C[C@H](CO)N1C[C@H](C)[C@@H](CN(C)Cc2ccc(C(=O)O)cc2)Oc2ccc(NS(=O)(=O)c3ccc(Cl)cc3)cc2CC1=O | 0 | · | · | · | 5 | · | ·
CCOc1ccc(N2C(=O)C(CC(=O)Nc3ccc(F)cc3)N(Cc3ccccn3)C2=S)cc1 (stereo unspecified) | 1.7* | 0 | 12 | 4 | 2 | -0.35 | i
C=CCN(C(=O)c1csnn1)C(C(=O)NC1CCCCC1)c1ccc(C)cc1 (stereo unspecified) | 0 | 0 | -1 | -1 | 1 | · | ·
COc1ccc2c3c(n(C)c2c1)[C@H](CO)NCC31CN(C(=O)Nc2ccc(F)cc2F)C1 | 0 | · | · | · | 0 | · | ·
O=C(Nc1ccc(C(=O)O)cc1)Nc1ccc([N+](=O)[O-])cc1 | 1.9* | 0 | 7 | 1 | -10 | 0.089 | i
CNC[C@H]1OCCCC[C@H](C)Oc2ccc(NC(=O)Nc3ccccc3)cc2C(=O)N([C@H](C)CO)C[C@@H]1C | 0 | · | · | · | 4 | · | ·
CC(C)NC(=O)Nc1ccc2c(c1)C(=O)N([C@H](C)CO)C[C@H](C)[C@@H](CN(C)S(=O)(=O)c1cn(C)cn1)OCCCC[C@@H](C)O2 | 0 | · | · | · | 9 | · | ·
CCOC(=O)C1(C)CCCN(C(=O)c2cccc(C#N)c2)C1 (stereo unspecified) | 2.0* | 0 | 2 | 1 | 10 | -0.038 | i
COc1cc(NC(=O)c2cnc(N)s2)cc(C(=O)Nc2cccc(C(F)(F)F)c2)c1 | 1.7*! | 0 | 20*! | 9.8*! | -45 | 0.064 | i | ADAM10 confirm=6;ADAM17 counter=2;ADAM10 counter=22*;ADAM17 confirm=14*
C[C@@H]1CN([C@@H](C)CO)C(=O)Cc2cc(NC(=O)c3ccncc3)ccc2O[C@@H]1CN(C)C(=O)Nc1ccccc1 | · | · | · | · | 4 | · | ·
O=C(C[C@@H]1C=C[C@H](NC(=O)Nc2ccc(F)cc2)[C@@H](CO)O1)NCc1cccc(F)c1 | 0 | · | · | · | 1 | · | ·
COc1ccc(CN(C)C[C@@H]2Oc3ccc(NC(=O)NC(C)C)cc3C(=O)N([C@H](C)CO)C[C@@H]2C)cc1 | 73* | · | · | · | 3 | -0.025[42 µM] | i
CCOC(=O)C1CCC(CNCc2ccccc2C)CC1 (stereo unspecified) | 1.6* | 0 | 6 | -7 | 17 | 0.054 | i
O=C(NCCc1ccc2c(c1)OCCO2)c1cccc(F)c1 | 1.6* | 0 | 1 | -1 | 4 | -0.047 | i
Cc1cc(NC(=O)CSc2nc3ccccc3cc2C#N)no1 | 0 | 0 | -2 | -1 | 6 | · | ·
COC(=O)CN1C(=S)N(c2ccc(Cl)cc2)C(=O)C1CC(=O)Nc1ccc(F)cc1 (stereo unspecified) | 1.9* | 0 | 34* | 6 | -25* | -0.16 | i | ADAM10 confirm=0;ADAM17 counter=0
CC(C)(C)c1ccc(S(=O)(=O)NC(=O)C2(C)CCN2C(=O)Cc2ccc(Cl)cc2Cl)cc1 (stereo unspecified) | 0 | 0 | -4 | -7 | -14 | · | ·
O=C(O)c1cc2cccc(S(=O)(=O)N3CCCCC3)c2cc1O | 1.7* | 21* | -108 | -41 | -8 | 0.087 | i | proKLK7 act conf=85*;EDANS interfere=88*
C[C@H](CO)N1C[C@H](C)[C@@H](CN(C)S(=O)(=O)c2cccs2)Oc2c(NS(C)(=O)=O)cccc2C1=O | 0 | · | · | · | -1 | · | ·
CC(=O)O[C@@H]1CCC[C@@]2(C(=O)N(Cc3ccccc3)c3ccc(-c4c(C)noc4C)cc32)[C@H]1NC(=O)CCc1ccccc1 | · | 1 | 23* | 10* | · | · | · | ADAM10 confirm=9;ADAM17 counter=2;ADAM10 counter=19;ADAM17 confirm=11*
COc1ccc(NC(=O)N2CC(=O)N3[C@@H](CO)[C@H](c4ccc(-c5ccccc5)cc4)[C@@H]3C2)cc1 | · | · | · | · | -1 | · | ·
C[C@H]1CN([C@@H](C)CO)C(=O)c2cc(C#CCN(C)C)cnc2O[C@H]1CN(C)C(=O)CCN1CCCCC1 | 0 | · | · | · | 2 | · | ·
SMILES | FGF22 binding-1 | proKLK7 act | ADAM10 inh | ADAM17 inh | Ecoli rRNA inh | FGF22 binding-2 | SYPRO no-protein | others
CC(=O)Nc1cc2ccccc2oc1=O | 0 | -1 | -38 | -6 | 9 | · | ·
O=C(Nc1cccc(C(F)(F)F)c1)c1cccc(NS(=O)(=O)c2ccc(O)c(C(=O)O)c2)c1 | 1.7* | 0 | 5 | 4 | 1 | 0.37 | i
CC(C)NC(=O)Nc1ccc2c(c1)C(=O)N([C@H](C)CO)C[C@@H](C)[C@H](CN(C)C(=O)c1ccncc1)OCCCC[C@H](C)O2 | 0 | · | · | · | -1 | · | ·
Cc1ccc(S(=O)(=O)N2CCCCC2)cc1NC(=O)COC(=O)C1CC2C=CC1C2 (stereo unspecified) | · | 0 | -7 | -3 | · | · | ·
CS(=O)(=O)N1CCc2cc(C(=O)N3CCN(c4ccc(F)cc4)CC3)ccc21 | 0 | 0 | -1 | -3 | 1 | · | ·
O=C(Nc1ccccc1)Nc1ccc2nnsc2c1 | 2.1* | 1 | -8 | -4 | -43 | 0.27 | i
